The source of these data is PubChem BioAssay (NCI).

Common to all, as to test: NCI-60 one-dose screen, 48 h (100 = growth as untreated, 0 = no growth, -100 = all killed)
The subject of test [1] is SK-MEL-2 melanoma. Conditions: 10 µM unless noted.
For test [2], the system named is EKVX NSCLC. Conditions: 10 µM unless noted.
Test [3] relates to SN12C renal. To be noted: 10 µM unless noted.
Test [4] has as its system UO-31 renal. Conditions: 10 µM unless noted.
Test [5] relates to TK-10 renal. Conditions: 10 µM unless noted.
Test [6] concerns ACHN renal. To be noted: 10 µM unless noted.
Test [7] relates to CAKI-1 renal. Conditions: 10 µM unless noted.
Test [8] relates to A498 renal. Conditions: 10 µM unless noted.
Test [9] has as its system CCRF-CEM leukemia. Conditions: 10 µM unless noted.
In test [10] the test system is MOLT-4 leukemia. Conditions: 10 µM unless noted.
Test [11] has as its system SR leukemia. To be noted: 10 µM unless noted.
In test [12] the test system is RPMI-8226 leukemia. To be noted: 10 µM unless noted.
Test [13] concerns OVCAR-8 ovarian. To be noted: 10 µM unless noted.
For test [14], the system named is OVCAR-5 ovarian. Conditions: 10 µM unless noted.
Test [15] has as its system SK-OV-3 ovarian. To be noted: 10 µM unless noted.
Test [16] deals with IGROV1 ovarian. To be noted: 10 µM unless noted.
Test [17] has as its system OVCAR-3 ovarian. To be noted: 10 µM unless noted.
Test [18] has as its system HS 578T breast. Conditions: 10 µM unless noted.
In test [19] the test system is NCI/ADR-RES ovarian. Conditions: 10 µM unless noted.
The test system of test [20] is OVCAR-4 ovarian. To be noted: 10 µM.

The structures appear in SMILES notation. Compounds without any hit were thinned out: in the full panel of roughly 83,000, 20% have a hit.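 Note: values are percent growth. 100 is the growth of untreated cells, values between 100 and 0 indicate rising inhibition; between -100 and 0 indicates cell death.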 Values without a mark were called inactive. Calls of active or inactive are those of the source. Rule for the calls: active = growth percent below 10; inactive = the rest.

In the case of `C=C(C)[C@@H]1CC[C@]2(c3ncc(C)o3)CC[C@]3(C)[C@H](CC[C@@H]4[C@@](C)(CCC#N)[C@H](C(=C)C)CC[C@]43C)[C@@H]12`, the growth in test [1] is -89.5% [100 µM] (active); in test [2] it was -79.1% [100 µM] (active); in test [3], -91.5% [100 µM] (active); in [4], -94.4% [100 µM] (active); in [5] it was -90.6% [100 µM] (active); in test [6], -97.8% [100 µM] (active). Moreover, the growth was -96.4% [100 µM] (active) in test [7]; -93.4% [100 µM] (active) in test [8]; -11.1% [100 µM] (active) in test [9]; -35.4% [100 µM] (active) in test [10]; 14.9% [100 µM] in test [11]; -41% [100 µM] (active) in test [12]. Also, the growth in test [13] is -78.1% [100 µM] (active); in test [14] it was -97.2% [100 µM] (active); in test [15], -88.4% [100 µM] (active); in test [16], -87.6% [100 µM] (active); in test [17], -80.4% [100 µM] (active); in test [18], -28% [100 µM] (active). The growth in [19] was -82.9% [100 µM] (active).

In the case of `O=C1Nc2ccccc2/C1=C/C(=O)c1ccc(N2CCOCC2)cc1`, the growth is 99% in test [1]; 98% in [2]; 93.7% in test [3]; 59.6% in test [4]; 102% in [5]; 72.7% in [6]. The growth in test [7] was 78.4%; in [8] it was 89.7%; in [9], 9.92% (active); in test [10], 47.8%; in test [11], 26.7%; in test [12], 79.6%. Besides, the growth is 82.9% in [13]; 96.9% in [14]; 106% in test [15]; 70.3% in [16]; 60.9% in test [17]; 84% in test [18]. The growth in [19] was 100%.

As to `CC1(C)CC[C@]2(C(=O)O)CC[C@]3(C)C(=CC[C@@H]4[C@@]5(C)C/C(=C/c6cccnc6)[C@H](O)C(C)(C)[C@@H]5CC[C@]43C)[C@@H]2C1`, the growth is -29.9% [100 µM] (active) in test [1]; 0.843% [100 µM] (active) in test [2]; 6.59% [100 µM] (active) in test [3]; -57.6% [100 µM] (active) in test [4]; 1.87% [100 µM] (active) in test [5]; 2.77% [100 µM] (active) in test [6]. The growth in [7] was 5.69% [100 µM] (active); in [8], 23.9% [100 µM]; in test [9], 1.37% [100 µM] (active); in [10], 4.37% [100 µM] (active); in test [11], 37.3% [100 µM]; in test [12], -12% [100 µM] (active). The growth in test [13] was 13.2% [100 µM]; in test [14], -2.1% [100 µM] (active); in test [15], 1.32% [100 µM] (active); in test [16], 2.18% [100 µM] (active); in test [17], -14.6% [100 µM] (active); in test [18] it was 3% [100 µM] (active).

As for `Cc1ccc(-c2cc(-c3ccc(C)cc3)nc(NCCNc3ccnc4cc(Cl)ccc34)n2)cc1`, the growth in [1] is -72.6% (active); in test [2] it was 24.6%; in test [3], -88.3% (active); in test [4], -68.5% (active); in test [5], -49.2% (active); in test [6], -87.5% (active). In addition, the growth in [7] was -47.8% (active); in test [8] it was 68.4%; in [9], 2.06% (active); in test [10] it was -29.6% (active); in test [11], 2.87% (active); in test [12] it was -22% (active). Besides, the growth in test [13] is -53.4% (active); in [14], -34.9% (active); in test [20] it was -31.4% (active); in test [16], -66.2% (active); in test [18] it was -46.7% (active); in test [19] it was -63.1% (active).

As for `C[C@H]1[C@H](C)CC[C@]2(C(=O)N3CCN(C)CC3)CC[C@]3(C)C(=CC[C@@H]4[C@@]5(C)C/C(=C/c6ccco6)C(=O)C(C)(C)[C@@H]5CC[C@]43C)[C@H]12`, the growth was 42.1% [100 µM] in test [1]; 42.3% [100 µM] in [2]; 28% [100 µM] in test [3]; -97.5% [100 µM] (active) in test [4]; 43.7% [100 µM] in test [5]; 20.8% [100 µM] in test [6]. The growth in [7] was 26.2% [100 µM]; in test [8] it was 53.8% [100 µM]; in test [9] it was 16.5% [100 µM]; in test [10], 22.6% [100 µM]; in test [11] it was 32% [100 µM]; in test [12], 19.5% [100 µM]. The growth is 25.4% [100 µM] in test [13]; 63.5% [100 µM] in test [14]; 59.3% [100 µM] in test [15]; 3.24% [100 µM] (active) in test [16]; 40.1% [100 µM] in [17]; 53.2% [100 µM] in test [18]. Moreover, the growth in test [19] is 37.9% [100 µM].

For `CCOC(=O)c1nn(C2CCCCO2)c2ccc(NS(=O)(=O)c3ccc(C)cc3)cc12` (stereo not given), the growth is 106% in [1]; 102% in [2]; 93.6% in test [3]; 82.7% in [4]; 111% in test [5]; 94.3% in [6]. In addition, the growth is 77.8% in test [7]; 62.9% in test [8]; 98.9% in test [9]; 86.2% in [10]; 107% in [11]; 98.3% in test [12]. The growth in test [13] is 96.9%; in test [14] it was 110%; in [20], 87.2%; in [16], 102%; in test [18], 94.9%; in test [19] it was 99.6%.

`C=C(C)[C@@H]1CC[C@]2(C)[C@H](C(=O)C=C3[C@@H]4C[C@](C)(C(=O)N5CCN(C)CC5)CC[C@]4(C)CC[C@]32C)[C@@]1(C)CCC#N`: the growth in test [1] is -78.6% [100 µM] (active); in test [2], -20.8% [100 µM] (active); in test [3], -86.9% [100 µM] (active); in [4], -100% [100 µM] (active); in test [5] it was -87.8% [100 µM] (active); in [6] it was -93.7% [100 µM] (active). Further, the growth in [7] is -96.2% [100 µM] (active); in test [8], -73.7% [100 µM] (active); in test [9], -34% [100 µM] (active); in [10], -45.9% [100 µM] (active); in test [11], 34.7% [100 µM]; in [12] it was -54.5% [100 µM] (active). Moreover, the growth in [13] is -70.9% [100 µM] (active); in test [14], -75.9% [100 µM] (active); in test [15] it was -76.1% [100 µM] (active); in test [16], -76% [100 µM] (active); in [17] it was -76.6% [100 µM] (active); in [18], -54.8% [100 µM] (active). For the same molecule, the growth in test [19] is -81.3% [100 µM] (active).
